Sampled rows, rich in hits. Any-hit rate of the full collection: about 7.3%.
SNCA expr inh = Primary qHTS assay for inhibitors of alpha-synuclein gene (SNCA) expression; HEK-293 SNCA-luciferase knock-in, luminescence, 24 h; 140,000 compounds, 0.17% hits; Potency, µM (doses to about 57.2 µM), without a hit: at the highest dose activity change, negative = inhibition, most hits filed as inhibitors;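 also: potency is read from the fitted curve at half-maximal effect; plate controls were DMSO cells for no effect and cell-free wells for full effect; nearly all actives have a fitted effect of over 45% in size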
HEK293 viab = GF-AFC viability counterscreen for inhibitors of alpha-synuclein gene (SNCA) expression. HEK-293-SNCA-luc viability, GF-AFC fluorescence, 24 h. AID 1671193, 2021. 150,000 compounds, 0.12% hits. Potency, µM (top dose mostly 57.1 µM), for the others: at the highest dose activity change, negative = cytotoxicity, hits mostly cytotoxic;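 also: potency is read from the fitted curve at half-maximal effect; 0% = DMSO-treated cells and -100% = medium-only wells without cells; nearly all actives have a fitted effect of over 30% in size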
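Cytotoxicity counterscreen: after 24 h compound treatment of genome-edited SNCA-luciferase HEK-293 cells, live-cell protease substrate GF-AFC read by fluorescence after 30 min; activity scaled between DMSO (0%) and medium-only (-100%), curves Hill-fitted.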
HEK293 tox = Cytotoxic Profiling in HEK 293 Cell Line of Diverse Libraries Using Quantitative High-Throughput Screening; Potency, µM (highest dose often 115 µM), without a hit: at the highest dose activity change, negative = cytotoxicity, most hits filed as inhibitors; HEK 293 viability, ATP luminescence (CellTiter-Glo), 48-72 h; 94,000 compounds, 6.6% hits; AID 1345083, 2018; also: potency is read from the fitted curve at half-maximal effect; % is scaled to controls: 0 for no effect and ±100 for the full control effect; nearly all actives have a fitted effect of over 60% in size
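ATP-coupled CellTiter-Glo luminescence served as viability read-out, recorded 10 min after reagent addition at room temperature. HEK 293 cells, 250 cells/well, had been incubated with pintool-transferred compound for 48 or 72 hr at 37 degree Celsius.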
FLuc inh-1 = Firefly luciferase inhibition profiling of diverse chemical library using quantitative high-throughput screening | purified P. pyralis luciferase, luminescence, biochemical | 76,000 compounds, 2.5% hits | Luciferin 4-monooxygenase (Photinus pyralis), P08659 | Potency, µM (doses to about 115 µM), usual class: inhibitors; also: potency is read from the fitted curve at half-maximal effect; % is scaled to controls: 0 for no effect and ±100 for the full control effect; nearly all actives have a fitted effect of over 65% in size
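Purified P. pyralis luciferase (10nM final) in 50mM Tris acetate pH 7.5, 10mM Mg acetate, 0.01% Tween-20, 0.05% BSA with 10uM D-luciferin and 10uM ATP. Compounds titrated qHTS. Luminescence imaged on CCD.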
3T3 cytotox = Cytotoxic Profiling in NIH 3T3 Cell Line of Diverse Libraries Using Quantitative High-Throughput Screening | 94,000 compounds, 4.3% hits | Potency, µM (titrated, usually from 96.7 µM), without a hit: at the highest dose activity change, negative = cytotoxicity, actives largely listed as inhibitors | NIH 3T3 viability, CellTiter-Glo ATP luminescence, 48-72 h | AID 1345082, 2018; also: potency is read from the fitted curve at half-maximal effect; % is scaled to controls: 0 for no effect and ±100 for the full control effect; nearly all actives have a fitted effect of over 55% in size
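First NIH 3T3 cells are plated at 400 cells/well; next compound is pinned in; then plates incubate 48 or 72 hr at 37 °C; finally CellTiter-Glo is added and luminescence read after 10 min.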
IP6K1 inhibitor = Primary qHTS assay for small molecule inhibitors of Inositol hexaphosphate kinase 1 (IP6K1); IP6K1 kinase, ADP-Glo luminescence, 2 h; stronger effect = lower value; activity change, % (series mostly up to about 58 µM); 140,000 compounds, 0.81% hits; AID 1645851, 2021; in the data active = activity change below about -25%; also: % is scaled to controls: 0 for no effect and ±100 for the full control effect
Target sequence (Q92551 whole entry, looked up): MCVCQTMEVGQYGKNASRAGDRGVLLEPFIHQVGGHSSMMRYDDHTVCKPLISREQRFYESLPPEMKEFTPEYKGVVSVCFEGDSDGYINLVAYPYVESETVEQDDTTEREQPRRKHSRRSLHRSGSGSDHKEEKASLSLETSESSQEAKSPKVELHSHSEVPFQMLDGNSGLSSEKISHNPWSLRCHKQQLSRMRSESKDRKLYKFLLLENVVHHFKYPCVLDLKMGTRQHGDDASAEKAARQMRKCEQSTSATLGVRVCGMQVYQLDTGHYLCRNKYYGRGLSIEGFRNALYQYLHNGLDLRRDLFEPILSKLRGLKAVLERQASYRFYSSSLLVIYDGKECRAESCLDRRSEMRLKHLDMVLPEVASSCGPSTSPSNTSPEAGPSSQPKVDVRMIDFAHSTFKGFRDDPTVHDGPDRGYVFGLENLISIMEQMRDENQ
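ADP-Glo luminescence measures ADP made by human IP6K1 during a 2 h RT reaction with ATP/IP6 (mix at 1.3 mM/130 uM); top library doses 57.5 and 19.1 uM final.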
FLuc SDR no ATP = Firefly luciferase (FLuc-C-HiBiT) SDR gain of signal screen - without ATP; shares compounds with FLuc inh-1; Purified FLuc-C-HiBiT, Nano-Glo HiBiT luminescence, no ATP; Potency, µM (top dose mostly 32.7 µM), without a hit: at the highest dose activation (signal gain), most hits filed as activators; 1,300 compounds, 7.8% hits; AID 1963318, 2024; also: potency is read from the fitted curve at half-maximal effect; nearly all actives have a fitted effect of over 55% in size
FLuc SDR ATP = Firefly luciferase (FLuc-C-HiBiT) SDR gain of signal screen - plus ATP; Potency, µM (doses to about 32.7 µM), without a hit: at the highest dose activation (gain of signal), usual class: activators; 1,300 compounds, 8.7% hits; AID 1963319, 2024; shares compounds with FLuc inh-1; purified FLuc-C-HiBiT + ATP, HiBiT complementation luminescence;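 also: signal reports ligand binding via conformational change of the enzyme rather than luciferase catalysis; potency is read from the fitted curve at half-maximal effect; % of control where 0% means no effect; nearly all actives have a fitted effect of over 55% in size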
FLuc inh-2 = Firefly luciferase (FLuc-C-HiBiT) enzymatic inhibition screen - Functional assay | Potency, µM (top dose mostly 32.7 µM), inactives show at the highest dose activity change, negative = inhibition, actives largely listed as inhibitors | shares compounds with FLuc inh-1 | purified FLuc-C-HiBiT enzyme, luciferin luminescence | 1,300 compounds, 42% hits; also: potency is read from the fitted curve at half-maximal effect; % is scaled to controls: 0 for no effect and ±100 for the full control effect; nearly all actives have a fitted effect of over 70% in size
An asterisk follows results filed as active; i = inactive; ? = inconclusive; / = no result given; [ ] = dose if it differs, or a comment. Unless noted, calls follow the shape of the dose curve; as a rule, active = well fitted curve in the direction sought with a large enough effect; inconclusive = small, poorly fitted or top-dose-only effect, or another doubt; inactive = no such curve, though single readings can be large; an effect the other way counts as inactive or inconclusive.

SMILES | SNCA expr inh | HEK293 viab | HEK293 tox | FLuc inh-1 | 3T3 cytotox | IP6K1 inhibitor | FLuc SDR no ATP | FLuc SDR ATP | FLuc inh-2
OC(c1nc(Nc2ccc(Oc3ccccc3)cc2)n[nH]1)C1CC1 (centres undefined) | 56%[87.6 µM] | 7%[87.6 µM] | ? | 14µM* | ? | -7 | 17%[49.3 µM] | 11%[49.3 µM] | ?
c1csc(CNC[C@H]2Cn3cc(-c4ccc5c(c4)OCCCO5)nc3CO2)n1 | 63%[87.6 µM] | -5%[87.6 µM] | -11%[172 µM] | ? | -8%[174 µM] | 1 | / | / | /
Cc1ccc(NC(=O)N2CCC(CCNC(=O)C3CCC3)CC2)cc1F | -20% | 6% | -12% | 11µM* | -24% | 3 | ? | ? | ?
COc1ccccc1-c1nc2cc(NC(=O)c3ccccc3Cl)ccc2o1 | 98% | 4% | / | / | / | -10 | 16% | 13% | ?
CN(CCc1ccccn1)c1ccc(-c2nc(COc3ccccc3)no2)cn1 | 63% | -16% | 35µM* | 8.9µM* | ? | 11 | 13% | 15% | ?
O=C(c1ccc2ccccc2n1)N1CCC(Cc2nc(-c3ccccc3)n[nH]2)CC1 | ? | -11% | ? | / | ? | -7 | / | / | /
CCc1ccc2oc(-c3cccc(NC(=O)c4cc5ccccc5o4)c3)nc2c1 | 203% | ? | / | / | / | 17 | 21% | 18% | ?
Cc1ccc(-c2cc(C(=O)N3CCC(Cc4nncn4CC4CC4)CC3)c3ccccc3n2)cc1C | 1% | -18% | ? | 1.6µM* | 20µM* | 11 | 12µM* | ? | 2µM*
CN1CCN(c2ccc(-c3cc4c(ccn4C)c(C(=O)NCC4CCC(=O)N4)n3)cc2)CC1 (centres undefined) | 27% | -6% | 40µM* | 10µM* | 28µM* | -6 | 18% | 12% | ?
CCN1C(=O)CCc2cc(NC(=O)c3ccc(C(C)C)cc3)ccc21 | 55% | -15% | ? | 3.5µM* | ? | 3 | 25% | 14% | ?
Oc1ccccc1CN1CCNc2cc(-c3ccccc3)ncc2C1 | 27%[87.6 µM] | ? | 79µM* | 2.5µM* | 79µM* | -9 | ? | 14%[49.3 µM] | ?
COc1cc(OC)cc(C(=O)N2CCC3(CC2)NC(=O)N(c2cccc(F)c2)N3)c1 | -17% | -10% | ? | i | ? | -3 | / | / | /
CC(=O)Nc1cccc(-c2cn(C)c(=O)n3cc(COc4ccc(Cl)cc4)nc23)c1 | -1%[87.6 µM] | 2%[87.6 µM] | ? | ? | ? | -20 | / | / | /
Clc1ccc(-c2cn3cc(Cc4ccccc4)sc3n2)cc1 | 27% | -6% | / | / | / | 4 | 30% | ? | 0.79µM*
COc1ccc(-c2noc([C@@H]3C[C@@H](O)CN3Cc3cc4ccccc4o3)n2)cc1 | 38%[87.6 µM] | -10%[87.6 µM] | -11%[172 µM] | 5µM* | -9%[174 µM] | 3 | 18%[49.3 µM] | ? | 16µM*
O=C([C@@H]1C[C@H](Oc2cccnc2)CN1C(=O)c1ccc2ccccc2n1)N1CCOCC1 | 20% | -10% | i | i | -4% | 5 | / | / | /

Compound activity from PubChem.
